Assay outcomes from PubChem.
The list is not random: actives were taken first. Their share in the collection is about 7.4%.
p53 reactivation: mutant p53 re-activation in reporter cells; H1299 p53-A138V BP100-luciferase reporter, luminescence, 24 h; Potency, µM (top dose mostly 92.2 µM), most hits filed as activators; 0.063% of 320,000 active; note: nearly all actives have a fitted effect of over 45% in size
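H1299 (p53-null), stable ts p53-A138V + BP100-Luc; 1000 cells/well, Opti-MEM/10% FBS; cpd 4 pt, 1:5; 24 h, 37 deg C, 5% CO2; detection reagent 10 min RT; luminescence.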
Rab9 prom act: activators of Rab9 promoter; Potency, µM (doses to about 9.22 µM), hits mostly activators; 2.8% of 320,000 active; Huh7 Rab9 promoter-luciferase reporter, luminescence, 24 h; AID 485297; note: nearly all actives have a fitted effect of over 60% in size
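Luciferase signal after 10 min detection reagent at ambient indicates Rab9 promoter upregulation; stably transfected Huh7 cells were treated 24 h with compound in DMSO at 37 °C, 5% CO2.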
ELG1 genotoxic: inducers of genotoxicity in HEK293T ELG1-luciferase cells. 1.3% of 330,000 active. AID 504466. Potency, µM (doses to about 46 µM), hits mostly activators. HEK293T ELG1-luciferase reporter, luminescence, 16 h; note: nearly all actives have a fitted effect of over 60% in size
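DMSO vehicle served as control against compound-treated ELG1-luciferase HEK293T cells; exposure lasted 16 hr at 37 °C and 5% CO2, followed by ONE-Glo luminescence detection after 30 min.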
NPC1 promoter act: activators of NPC1 promoter; Huh7 NPC1 promoter luciferase reporter, 24 h; Potency, µM (highest dose often 9.22 µM), most hits filed as activators; AID 485313; 2.4% of 320,000 active; note: nearly all actives have a fitted effect of over 60% in size
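Compounds in DMSO were transferred onto Huh7 NPC1-luciferase reporter cells pre-incubated 2 h; after 24 h at 37 °C, Amplite reagent was dispensed and luminescence recorded 10 min later.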
SMN2 splice enh: SMN2 splice variant enhancement. HEK293 SMN2-luciferase splicing reporter, luminescence, 30-36 h. Potency, µM (titrated, usually from 46.1 µM), most hits filed as activators. 2.8% of 210,000 active; note: nearly all actives have a fitted effect of over 55% in size
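HEK293 cells carry an SMN2 […]–luciferase reporter in which exon 7 inclusion puts luciferase in frame. Cells were plated 10-12 h before compound addition, then incubated 30-36 h at 37C. ONE-Glo luminescence was read; sodium butyrate at 4.5 mM final served as control.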
FLuc counter: inhibits or activates purified firefly luciferase, miR-21 counter-screen | Potency, µM (titrated, usually from 57.5 µM), actives largely listed as inhibitors | 6.9% of 360,000 active | P08659 | purified FLuc, Km substrates, luminescence inhibition; note: nearly all actives have a fitted effect of over 55% in size
Target sequence (P08659 whole entry, looked up): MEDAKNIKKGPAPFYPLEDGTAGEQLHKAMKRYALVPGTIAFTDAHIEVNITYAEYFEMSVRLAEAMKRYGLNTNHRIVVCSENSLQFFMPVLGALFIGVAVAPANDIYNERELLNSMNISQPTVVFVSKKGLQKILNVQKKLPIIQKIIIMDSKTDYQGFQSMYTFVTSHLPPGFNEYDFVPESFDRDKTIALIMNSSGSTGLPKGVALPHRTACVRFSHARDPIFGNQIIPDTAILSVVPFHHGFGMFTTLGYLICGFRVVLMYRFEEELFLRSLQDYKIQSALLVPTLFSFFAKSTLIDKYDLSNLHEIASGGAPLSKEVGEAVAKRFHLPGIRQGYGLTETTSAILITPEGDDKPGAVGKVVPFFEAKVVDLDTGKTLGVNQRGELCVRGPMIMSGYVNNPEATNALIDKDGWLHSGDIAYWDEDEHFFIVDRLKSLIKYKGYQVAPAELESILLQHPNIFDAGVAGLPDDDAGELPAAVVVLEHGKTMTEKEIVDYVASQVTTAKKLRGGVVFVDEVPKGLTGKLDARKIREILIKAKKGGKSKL
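Purified P. pyralis luciferase (10nM final) with 10uM D-luciferin and 10uM ATP (Km levels) in 50mM Tris acetate pH 7.5, 10mM Mg acetate, 0.01% Tween-20, 0.05% BSA; qHTS 6-point titration, ~60 µM downward; luminescence read.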
Hits are given with their value; - = inactive; ? = inconclusive; . = no result given; [ ] = dose if it differs, or a comment. Calls come from the whole dose curve; as a rule, active = well fitted curve in the direction sought with a large enough effect; inconclusive = small, poorly fitted or top-dose-only effect, or another doubt; inactive = no such curve, though single readings can be large; an effect the other way counts as inactive or inconclusive.

SMILES | p53 reactivation | Rab9 prom act | ELG1 genotoxic | NPC1 promoter act | SMN2 splice enh | FLuc counter
CS(=O)(=O)Nc1cccc(-c2nccc(-n3ccnc3)n2)c1 | . | . | . | . | - | .
COc1ccc(C2=NN3C(=O)c4c(ccc(OC)c4OC)C3C2)cc1 (centres undefined) | - | - | - | - | - | 17µM
CCc1sc(C(=O)Nc2cccc(C(C)=O)c2)cc1C | - | ? | - | - | ? | 11µM
C=CCSCC(N)C(=O)O (centres undefined) | . | . | . | . | - | .
COc1ccc(/C=C2\SC(=S)N(CC(=O)OCC(=O)Nc3ccc([N+](=O)[O-])cc3OC)C2=O)cc1 | - | - | - | - | - | 24µM
Cc1ccc(OCC(=O)Nc2ccccc2C(N)=O)cc1 | . | 2.8µM | ? | 2.5µM | . | 8.5µM
Cc1ccc(Cn2cc(CCC(=O)NCC(C)c3ccccc3)c3ccccc32)cc1 (centres undefined) | . | . | . | . | . | -
Cc1c(Cl)cccc1NC(=O)Nc1nnc(N2CCCCCC2)s1 | . | . | . | . | . | -
O=C(Nc1ccc(CSc2ccccc2)cc1)c1ccco1 | - | 3.98µM | 7.3µM | 2.82µM | . | 2.69µM
COc1cc(-c2nc3ccccn3c2N)ccc1O | . | - | - | - | . | ?
Cc1ccc(-c2c(C(=O)N/N=C/C3CC=CCC3)nnn2-c2nonc2N)cc1 (centres undefined) | - | - | - | - | . | -
N/C(=N\OC(=O)c1ccc(Cl)c(Cl)c1)c1cccnc1 | ? | - | - | - | - | 8.5µM
COc1ccc(CNC(=O)CC(c2ccc(OC)c(OC)c2)N2Cc3ccccc3C2=O)cc1 (centres undefined) | . | . | . | . | . | -
CCOc1ccc2nc(NS(C)(=O)=O)sc2c1 | ? | - | ? | - | 14.1µM | 16.9µM
Cc1ccc(Oc2ccc(Cl)cc2N)cc1 | - | - | - | - | - | 21µM
COc1cc(C(=O)Nc2ccc(S(=O)(=O)N(C)c3ccccc3)cc2)cc(OC)c1OC | - | - | - | - | ? | -
O=c1cc(N=Nc2ccc(O)cc2)[nH]c(=O)[nH]1 | . | . | . | . | -[9.22 µM] | .
CCc1nn(CC(=O)N2CCCCC2)c(=O)c2cc3occc3n12 | . | . | . | . | - | -
COC(=O)CC1Oc2ccccc2-n2cc(-c3ccc(Cl)cc3)nc21 (centres undefined) | . | . | . | . | ? | -
Cc1cc(O)ccc1Nc1nc(-c2cccnc2)cs1 | ? | - | - | ? | . | 6.01µM
Cc1ccc2nc(NC(=O)C3CC3C)sc2c1 (centres undefined) | ? | ? | - | 1.12µM | . | 5.36µM
COC(=O)Cc1[nH]n(-c2nc3ccccc3s2)c(=O)c1C(C)=O | ? | - | ? | - | - | 9.5µM
c1ccc(Nc2nc3ccccc3n3cnnc23)cc1 | - | - | - | - | - | -
CC(C)(C)c1ccccc1NC(=O)CN1C(=O)NC2(CCCCCC2)C1=O | - | - | - | - | . | -
NCCC[C@@H](CC(=O)N[C@@H]1CCCC[C@H]1C(=O)N[C@H](CC(=O)N[C@@H](CCC(=O)O)CC(=O)O)Cc1c[nH]c2ccccc12)NC(=O)C[C@H](Cc1ccccc1)NC(=O)[C@@H]1CCCC[C@H]1N | . | . | . | . | - | .
SMILES | p53 reactivation | Rab9 prom act | ELG1 genotoxic | NPC1 promoter act | SMN2 splice enh | FLuc counter
O=C(O)COc1ccccc1/C=N/NC(=O)CSc1nnc(SCc2ccc(Cl)cc2)s1 | - | - | - | - | . | 9.53µM
COc1ccc(/C=N/N(C(C)=O)c2nc(-c3ccc(C)cc3)cs2)cc1 | - | - | - | - | - | -
Cc1ccc(C(=O)O/N=C/c2c(C)nn(C)c2Cl)cc1 | - | - | - | - | - | 10.7µM
CN(CC(=O)Nc1c(Cl)cccc1Cl)C(=O)Cc1ccc2c(c1)CCC2 | - | - | - | - | . | -
CCC1CCCCN1C(=O)COC(=O)CN(C)S(=O)(=O)c1ccc(NC(C)=O)cc1 (centres undefined) | - | - | - | - | . | -
C/C(=N\NC(=O)c1c[nH]c2ccccc12)c1ccccn1 | - | ? | ? | 2.51µM | - | 10.7µM
O=C(c1cccc(F)c1)N1CCC[C@@]2(CCN(C(c3ccccc3)c3ccccc3)C2)C1 | . | . | . | . | - | .
CCc1ccc(N2CC(C(=O)Nc3ccc4c(c3)OCO4)CC2=O)cc1 (centres undefined) | - | - | - | - | . | -
Cc1ccc(C(=O)/C=C/c2cc(C#N)n(C)c2C)cc1 | - | - | - | - | . | 8.5µM
O=C(Oc1ccccc1/C=C\C(=O)c1cc2ccccc2o1)c1ccccc1 | ? | 3.2µM | ? | 4µM | ? | 17µM
CCCOc1ccc(-c2csc3nc[nH]c(=O)c23)cc1 | - | 1.6µM | ? | 3.2µM | . | ?
COc1cccc(-c2nc(-c3ccc(-c4ccccc4)nc3OC)no2)c1 | . | . | . | . | - | 2.4µM
CC(=O)O[C@H]1CC[C@@]2(C)C(=CC[C@@H]3[C@H]4CC[C@@H]([C@H](C)C(=O)O)[C@]4(C)CC[C@H]32)C1 | . | . | . | . | -[9.22 µM] | .
Cc1cc(C)c2nc(NC(=O)c3ccco3)sc2c1 | . | 0.56µM | 0.65µM | 2.8µM | . | 0.54µM
O=C(CCS(=O)(=O)c1ccccc1)N(Cc1cccnc1)c1nc2c(Cl)cccc2s1 | . | . | . | . | . | -
COc1ccc(/C=C2\SC(=S)NC2=O)cc1OS(=O)(=O)c1ccc(NC(C)=O)cc1 | - | - | - | - | - | 26.9µM
CCN(CC(=O)Nc1cc(C)nn1-c1nc(C)cc(C)n1)Cc1ccccc1 | - | - | - | - | - | -
